Screening results from PubChem BioAssay.
The sample as a whole holds a higher share of hits than the screen did.
NS1 inh – influenza NS1 inhibition. Potency, µM (titrated, usually from 46.1 µM), for the others: top-dose activity, positive = more growth. 270,000 tested, 0.4% active. AID 2326; further: potency means the concentration at half of the fitted maximal effect; actives are rising curves; nearly all actives have a fitted effect of over 50% in size
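A cell-based growth assay was used: compounds that relieve NS1-induced slow growth of budding yeast raise OD600. Assay medium was yeast nitrogen base with ammonium sulphate and -URA supplement, pH 6.0, with 2% galactose.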
Tb PYK inh – T. brucei pyruvate kinase inhibition. Potency, µM (highest dose often 76.8 µM), for the others: at the highest dose activity, negative = inhibition, usual class: inhibitors. AID 624173. 410,000 tested, 0.12% active. Q57TT1. TbPYK enzyme, Kinase-Glo Plus ATP luminescence, 45 min; active means well fitted curve in the direction sought with a large enough effect; inconclusive means small, poorly fitted or top-dose-only effect, or another doubt; inactive means no such curve, though single readings can be large; an effect the other way counts as inactive or inconclusive; further: potency means the concentration at half of the fitted maximal effect; on the % scale 0 is the no-effect control and ±100 the full control effect; nearly all actives have a fitted effect of over 50% in size
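T. brucei PYK with substrate was exposed to pin-transferred compounds across a concentration series, then started with 130 uM ADP (final). After 45 min at room temperature, Kinase-Glo Plus luminescence was read, normalized and curve-fitted.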
Cycloheximide cs – counter-screen for Shiga toxin inhibitors: cycloheximide protein synthesis inhibition; cell reporter, cycloheximide protein synthesis inhibition counterscreen; max response, %; 300,000 tested, 12% active; AID 2314; in the data active means max response mostly above about 13%, no sharp cut-off; inactive means mostly below about 14%; further: read at 38.3 µM for the half of the compounds with a filed dose; 0% is about no effect
Shiga toxin inh – Shiga toxin inhibition | Vero cells, Shiga toxin protein synthesis inhibition reporter | inhibition, % at 38.7 µM | 290,000 tested, 9.2% active | AID 2315; in the data active means inhibition mostly above about 28%, no sharp cut-off; inactive means mostly below about 43%; further: 0% is about no effect
SARS PLpro yeast – inhibitors of SARS-CoV papain-like protease in yeast. Potency, µM (titrated, usually from 32.9 µM), without a hit: top-dose activity, positive = growth rescue, actives largely listed as activators. 330,000 tested, 0.19% active. AID 485353. S. cerevisiae expressing SARS-CoV PLpro, growth rescue; further: potency means the concentration at half of the fitted maximal effect; 0% is about no effect; nearly all actives have a fitted effect of over 55% in size
LmPK inh – LmPK (Leishmania mexicana) enzyme inhibition; purified LmPK, Kinase-Glo ATP luminescence, 1 h; Potency, µM (series often up to 57.5 µM), without a hit: at the top dose activity change, negative = inhibition, most hits filed as inhibitors; 290,000 tested, 0.37% active; AID 1721; active means well fitted curve in the direction sought with a large enough effect; inconclusive means small, poorly fitted or top-dose-only effect, or another doubt; inactive means no such curve, though single readings can be large; an effect the other way counts as inactive or inconclusive; further: potency means the concentration at half of the fitted maximal effect; on the % scale 0 is the no-effect control and ±100 the full control effect
Target sequence (Q27686 whole entry, looked up): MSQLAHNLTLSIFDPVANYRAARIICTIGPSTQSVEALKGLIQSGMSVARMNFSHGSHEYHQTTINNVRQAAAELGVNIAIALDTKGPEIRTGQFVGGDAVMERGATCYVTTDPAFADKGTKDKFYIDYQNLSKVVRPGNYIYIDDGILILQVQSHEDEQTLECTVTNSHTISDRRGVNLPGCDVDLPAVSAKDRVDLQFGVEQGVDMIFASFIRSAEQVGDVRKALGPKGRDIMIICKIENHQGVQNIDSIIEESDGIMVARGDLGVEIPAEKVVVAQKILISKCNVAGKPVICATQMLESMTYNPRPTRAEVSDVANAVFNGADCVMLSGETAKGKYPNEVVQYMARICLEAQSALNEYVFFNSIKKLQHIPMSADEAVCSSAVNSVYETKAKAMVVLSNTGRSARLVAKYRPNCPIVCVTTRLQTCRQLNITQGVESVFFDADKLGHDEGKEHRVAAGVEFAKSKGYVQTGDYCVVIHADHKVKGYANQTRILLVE
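Screened at intermediate enzyme activity to detect both inhibitors and activators: LmPK at 0.1 nM, with a 0.5 nM enzyme column as activation reference. PEP 0.5 mM, ADP 0.1 mM; ATP detected by luminescence after 1 h.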
Starred values were filed as active, the others as inactive; [ ] = another dose, or the depositor's remark. Unless noted, the call rests on the fitted dose curve.

CCc1sc(Nc2cccc(C)c2)nc1-c1cc2cccc(OC)c2oc1=O was read as Tb PYK inh 3%.
Screening CCOC(=O)CSc1nc(C)c2cc(OC)ccc2n1 returned NS1 inh -17%, Tb PYK inh 1%, Cycloheximide cs 46*, Shiga toxin inh 72*, SARS PLpro yeast -4% and LmPK inh 0%.
Screening Cn1c(-c2ccc(F)cc2)cnc1NCc1cc2c(cc1[N+](=O)[O-])OCO2 returned NS1 inh inconclusive, Tb PYK inh 0%, Cycloheximide cs 33*, Shiga toxin inh 28, SARS PLpro yeast -16% and LmPK inh 5%.
For CCOc1ccc(NC(=O)CSc2ccc3ccccc3n2)cc1 the results were Tb PYK inh 1%.
Screening O=C(Nc1cccc(C(F)(F)F)c1)c1ccc2c(c1)nnn2C1CCCC1 returned Tb PYK inh 0%.
`Clc1ccc(/C=N/N2CCCCC2)cc1` gave NS1 inh -1%, Tb PYK inh 10%, Cycloheximide cs 29*, Shiga toxin inh 34*, SARS PLpro yeast 0% and LmPK inh -24%.
`CC(C)C[C@@H](CSc1ccccc1)N1CCN(C)CCC1=O` gave NS1 inh 4%, Tb PYK inh 2%, Cycloheximide cs 18*, Shiga toxin inh 24, SARS PLpro yeast -9% and LmPK inh 0%.
`COc1ccc2cc(C3=CC(=O)CC(C)(C)C3=O)ccc2c1` gave Tb PYK inh -6%.
Screening C#Cc1cccc(NC(=O)c2ccc(Cl)cc2Cl)c1 returned NS1 inh -11%, Tb PYK inh -2%, Cycloheximide cs 20*, Shiga toxin inh 70*, SARS PLpro yeast -2% and LmPK inh -12%.
Cc1c(NC(=O)c2cccc3c(Cl)cccc23)cccc1-c1nc2ccccc2o1 was read as Tb PYK inh 0%.
For Cc1cc(C(=O)COC(=O)CC2Sc3ccccc3NC2=O)c(C)n1-c1ccc2c(c1)OCO2 (stereo unspecified) the results were NS1 inh inconclusive, Tb PYK inh -3%, Cycloheximide cs 27*, Shiga toxin inh 37, SARS PLpro yeast -2% and LmPK inh 0%.
O=C(CSc1nccn1Cc1ccco1)Nc1ccccc1F was read as NS1 inh 4%, Tb PYK inh -9%, Cycloheximide cs 30*, Shiga toxin inh 18, SARS PLpro yeast 10% and LmPK inh -7%.
Screening O=C(Nc1cccc(C(F)(F)F)c1)c1cc2nc(-c3ccc4c(c3)OCO4)cc(C(F)(F)F)n2n1 returned Tb PYK inh -2%.
`CC(=O)c1cccc(NC(=S)NC(=O)c2ccccc2Br)c1` gave NS1 inh inconclusive, Tb PYK inh -12%, Cycloheximide cs 3, Shiga toxin inh 5, SARS PLpro yeast 5% and LmPK inh 0%.
Screening Cc1cc(C(=O)CN2CCCCC2)c(C)n1-c1ccc(F)cc1 returned NS1 inh 4%, Tb PYK inh -2%, Cycloheximide cs 37*, Shiga toxin inh 56*, SARS PLpro yeast -8% and LmPK inh -1%.
Screening CNS(=O)(=O)c1ccccc1C(=N)c1ccccc1 returned NS1 inh 1%.
For O=C(Cc1nnc(NC(=O)c2cccc([N+](=O)[O-])c2)s1)NCc1ccccc1 the results were NS1 inh -9%, Tb PYK inh -11%, Cycloheximide cs 2, Shiga toxin inh -21, SARS PLpro yeast -3% and LmPK inh -6%.
`Cc1cccc(NS(=O)(=O)c2cccc(C(=O)N3CCC3)c2)c1` gave Tb PYK inh -7% and SARS PLpro yeast 1%.
